Common to all, as to assay: NCI-60 one-dose screen, 48 h (100 = growth as untreated, 0 = no growth, -100 = all killed)
Conditions in all cases: 10 µM unless noted

Experiment [1] has as its system NCI-H23 lung.
Experiment [2] deals with NCI-H226 lung.
Experiment [3] deals with NCI-H322M lung.
Experiment [4] has as its system HOP-62 NSCLC.
The subject of experiment [5] is NCI-H460 lung.
Experiment [6] relates to HOP-92 NSCLC.
Experiment [7] relates to NCI-H522 lung.
For experiment [8], the system named is A549/ATCC NSCLC.
In experiment [9] the test system is 786-0 renal.
In experiment [10] the test system is COLO 205 colon.

Compounds without any hit were thinned out: in the full panel of roughly 83,000, 20% have a hit.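 Negative percent growth values reflect cell death: -40 means 40% of the cells present at the start died, and -100 means all died.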 Unmarked numbers belong to inactive results. Calls of active or inactive are those of the source. The calls were made as follows: active = growth percent below 10; inactive = the rest.

With `COc1ccc(NC(=O)CSc2nc(C)c(C(C)=O)n2-c2ccc([N+](=O)[O-])cc2)cc1`, the growth in experiment [1] is 88.2%; in [2] it was 89%; in experiment [3], 92.7%; in [4], 95.7%; in experiment [5] it was 103%; in [6] it was 112%. Besides, the growth in experiment [7] was 88.9%; in experiment [8] it was 90.6%; in experiment [9], 83.9%; in experiment [10], 102%.

As for `Cc1ccc(S(=O)(=O)Oc2cc(OS(=O)(=O)c3ccc(C)cc3)cc(OS(=O)(=O)c3ccc(C)cc3)c2)cc1`, the growth in experiment [1] is 98.9%; in experiment [2], 101%; in experiment [3] it was 140%; in experiment [4], 101%; in experiment [5] it was 100%; in experiment [6], 72.1%. Further, the growth in [7] is 80.8%; in experiment [8], 97.5%; in [9] it was 101%; in experiment [10], 114%.

For `Cc1cc(C)c2c(-c3nnc(N)s3)cc(=O)oc2c1`, the growth was 96.3% in experiment [1]; 100% in experiment [2]; 99% in experiment [3]; 111% in [4]; 103% in experiment [5]; 115% in [6]. Moreover, the growth in experiment [7] was 101%; in experiment [8] it was 104%; in experiment [9], 99.4%; in experiment [10], 116%.

`C[C@@]1(CCC#N)[C@H]2CC[C@@H]3[C@H]4[C@H](C(=O)/C=C/c5cccnc5)CC[C@]4(C#N)CC[C@@]3(C)[C@]2(C)CC[C@H]1C(=O)/C=C/c1cccnc1`: the growth in experiment [1] was 62.8%; in experiment [2], 65.5%; in [3] it was 97.7%; in [4], 73.2%; in experiment [5], 75.2%; in [6], 80.7%. Further, the growth was 37.9% in [7], 71.9% in experiment [8], 77.9% in [9] and 71.7% in [10].

As to `COc1ccc2c(c1)O/C(=C\c1cccc(OCC(=O)Nc3nc4ccccc4s3)c1)C2=O`, the growth is -1.91% (active) in experiment [1]; 83.7% in experiment [2]; 106% in [3]; 115% in [4]; 110% in experiment [5]; -24.5% (active) in [6]. The growth is -60.1% (active) in experiment [7], 95.8% in [8], 92.2% in experiment [9] and 104% in [10].

Consider `O=C(CSc1nnc(-c2ccc(NC(=O)c3cccnc3)cc2)o1)N[C@@H](Cc1ccc(O)cc1)C(=O)O`, for which the growth is 108% in experiment [1]; 102% in experiment [2]; 99.8% in experiment [3]; 98% in experiment [4]; 111% in [5]; 96.3% in [6]. Besides, the growth in experiment [7] was 91%; in experiment [8], 104%; in [9], 99.6%; in [10], 101%.

Regarding `C=CCn1c(C)nc2cc(Nc3nc(N4CCCC4)nc4ccccc34)ccc21`, the growth in experiment [1] was 88.6%; in experiment [2], 97.7%; in experiment [3], 113%; in experiment [4], 90.6%; in experiment [5] it was 81.2%; in experiment [6] it was 81.3%. The growth in experiment [7] is 127%; in [8], 74.6%; in experiment [9], 75.9%; in experiment [10], 92.6%.

Regarding `NC(=S)N/N=C/Cc1ccccc1`, the growth in experiment [1] was 99.6%; in experiment [2], 103%; in experiment [3], 105%; in [4], 104%; in experiment [5] it was 110%; in [6] it was 109%. In addition, the growth in [7] was 100%; in experiment [8], 90.6%; in experiment [9], 106%; in [10], 97.2%.

For `COc1ccc(-c2nc3c(N)c(CO)c(C)nc3o2)cc1`, the growth in experiment [1] was 86.6%; in experiment [2] it was 41.2%; in experiment [3] it was 92.5%; in experiment [4] it was 90.3%; in [5], 108%; in [6], 116%. Besides, the growth in [7] was 91.6%; in experiment [8], 92.4%; in [9] it was 95.5%; in experiment [10] it was 109%.

As to `Cn1c(-c2c(N)n(Cc3cccnc3)c3nc(C#N)c(C#N)nc23)nc2ccccc21`, the growth is 92.2% in experiment [1]; 98.4% in experiment [2]; 77% in experiment [3]; 95.3% in [4]; 106% in experiment [5]; 2.81% (active) in [6]. Moreover, the growth is 76.4% in [7], 94.6% in [8], 91% in experiment [9] and 117% in experiment [10].

With `Cc1ccc(C(=NN=C(N)N)c2ccc(C)cc2)cc1`, the growth in experiment [1] is -14.5% (active); in [2] it was 12.3%; in experiment [3], 30.5%; in experiment [4], 13.1%; in [5] it was 2.86% (active); in experiment [6], -0.938% (active). The growth in experiment [7] is -13.8% (active); in experiment [8], 11.1%; in experiment [9], -25% (active); in [10] it was -83.2% (active).

For `Cc1c(C(=O)N[C@@H](Cc2ccccc2)C(=O)C(=O)NCCc2ccccc2)[nH]c2ccccc2c1=O`, the growth in [1] was 93.5%; in experiment [2] it was 101%; in experiment [3], 96.2%; in experiment [4] it was 111%; in experiment [5] it was 87.2%; in experiment [6], 116%. Moreover, the growth in [7] was 97.6%; in experiment [8] it was 98.8%; in experiment [9], 107%; in experiment [10], 31.2%.

On to `NNC(=O)c1nc(N)n(-c2ccc(S(N)(=O)=O)cc2)n1`, for which the growth in [1] is 97.2%; in [2], 98.7%; in experiment [3], 97.3%; in experiment [4] it was 90.6%; in [5], 105%; in experiment [6] it was 74.2%. Also, the growth is 80.3% in [7], 97.1% in experiment [8], 95.7% in [9] and 103% in [10].

`C[C@H]1[C@H]2[C@H]3CC[C@@H]4[C@@]5(C)C/C(=C/c6ccco6)C(=O)C(C)(C)[C@@H]5CC[C@@]4(C)[C@]3(C)CC[C@]23CO[C@]1(C)[C@@H](C(=O)/C=C\c1ccco1)C3`: the growth in experiment [1] is 99.6%; in experiment [2], 99.6%; in [3], 98.4%; in [4], 106%; in experiment [5] it was 107%; in experiment [6], 87.1%. For the same compound, the growth in [7] was 85.7%; in experiment [8] it was 88.3%; in [9] it was 104%; in experiment [10], -6.84% (active).

Consider `CC(C)=C[C@@H]1c2c(c3ccccc3n(C)c2=O)O[C@H]2c3c(c4ccccc4n(C)c3=O)OC(C)(C)[C@@H]12`, for which the growth in [1] was 99.6%; in experiment [2] it was 101%; in [3] it was 112%; in [4], 115%; in experiment [5] it was 75.3%; in experiment [6], -4.59% (active). Besides, the growth in experiment [7] was 53.4%; in experiment [8], 89.3%; in experiment [9] it was 93.5%; in experiment [10], 95.3%.

With `C=C1C(=O)O[C@H]2[C@H]1CC/C(COC(=O)C(=O)c1c[nH]c3ccccc13)=C\CC[C@@]1(C)O[C@@H]21`, the growth in experiment [1] was -42.8% (active); in experiment [2] it was -61.6% (active); in experiment [3], 24.6%; in experiment [4], 2.66% (active); in experiment [5] it was 6.72% (active); in [6], -74.3% (active). Also, the growth is -62% (active) in experiment [7], 9.03% (active) in experiment [8], -75.8% (active) in [9] and -62.2% (active) in experiment [10].

As to `O=C(c1ccccc1)c1c(/C=C/c2ccccc2)nc2ccccc2c1/C=C/c1ccc(Br)cc1`, the growth in experiment [1] is 94.5%; in experiment [2] it was 95.1%; in experiment [3], 96.7%; in experiment [4] it was 101%; in experiment [5], 106%; in experiment [6], 98.3%. In addition, the growth is 88.2% in [7], 98.1% in experiment [8], 99.7% in [9] and 114% in experiment [10].

Turning to `COc1cc(/C=C/C(=O)N2CCN(C(=O)c3cc(OC)c(OC)c(OC)c3)CC2)ccc1OCCCN1C(=O)c2cccc3cccc(c23)C1=O`, the growth is 106% in [1]; 87% in [2]; 100% in experiment [3]; 94.1% in experiment [4]; 82.6% in experiment [5]; -0.534% (active) in experiment [6]. Also, the growth is 65.4% in experiment [7], 85.3% in experiment [8], 73.1% in experiment [9] and 116% in [10].

As to `COc1ccc(C(=NN=C(N)N)c2ccc(OC)cc2)cc1`, the growth in experiment [1] was 41.3%; in experiment [2] it was 50.3%; in [3] it was 49%; in experiment [4], 36.6%; in experiment [5], 29.8%; in [6], 3.59% (active). The growth in experiment [7] is 34%; in experiment [8], 46.1%; in experiment [9], 45.4%; in experiment [10], -7.03% (active).

Consider `CCN(CC)c1ccc(C(=O)c2ccc(N(CC)CC)cc2)cc1`, for which the growth is 3.77% (active) in [1]; 48.5% in experiment [2]; 54.7% in [3]; 29.2% in experiment [4]; 6.72% (active) in experiment [5]; 51.2% in experiment [6]. In addition, the growth in experiment [7] was 3.66% (active); in experiment [8] it was 31.9%; in experiment [9], 4.16% (active); in [10], -29% (active).

Take `O=c1c2c3c(sc2n2c(-c4cc(-c5ccccc5)nn4-c4ccccc4)nnc2n1Cc1ccccc1)CCCC3`: the growth in [1] was 105%; in experiment [2] it was 99%; in experiment [3], 112%; in experiment [4] it was 95%; in [5] it was 106%; in [6], 53.2%. In addition, the growth in [7] was 45.9%; in experiment [8] it was 101%; in experiment [9], 95.9%; in experiment [10], 86%.

On to `CCCCC1CCCCN1C(=O)OCC` (stereo not given), for which the growth in experiment [1] was 102%; in [2], 121%; in [3], 101%; in experiment [4] it was 103%; in experiment [5] it was 107%; in experiment [6], 88.5%. For the same compound, the growth in [7] was 94.1%; in [8] it was 95.1%; in [9], 93%; in experiment [10], 102%.

Turning to `O=C(COc1ccc(/C=C2\Oc3ccccc3C2=O)cc1)c1ccc(Cl)cc1`, the growth in [1] was 107%; in [2] it was 92.4%; in [3], 126%; in experiment [4], 91.1%; in [5] it was 115%; in [6], 88%. The growth in experiment [7] is 96.1%; in [8] it was 112%; in experiment [9], 91%; in experiment [10], 108%.

As to `COc1cccc(-c2nn(-c3ccccc3)cc2-c2ccnc(NCCCNC(=O)Nc3ccc(Cl)c(Cl)c3)c2)c1`, the growth in experiment [1] is 15.1%; in [2] it was 47.9%; in experiment [3], 24.3%; in [4] it was -5.99% (active); in [5] it was 18.5%; in experiment [6], -11.7% (active). Moreover, the growth was -37% (active) in [7], 7.3% (active) in [8], -38.7% (active) in experiment [9] and -44.7% (active) in experiment [10].

Regarding `COc1cccc(C(=O)NCCNc2cc(-c3cn(-c4ccccc4)nc3-c3cccc(OC)c3)ccn2)c1`, the growth in experiment [1] was 59.7%; in experiment [2], 77.3%; in experiment [3], 92.6%; in experiment [4] it was 61%; in experiment [5] it was 57.4%; in experiment [6], 46.2%. Further, the growth in experiment [7] was 35.8%; in experiment [8] it was 43.6%; in experiment [9] it was 50.5%; in [10], 59%.

For the compound `c1c[nH]c(CNC2CCCCC2)c1`, the growth in experiment [1] was 97.7%; in [2], 102%; in experiment [3], 104%; in experiment [4] it was 103%; in [5], 105%; in [6], 72.9%. Also, the growth is 109% in [7], 103% in experiment [8], 112% in experiment [9] and 115% in experiment [10].

(Values after PubChem BioAssay (NCI).)
